The values that follow come from PubChem BioAssay (NCATS).

Test [1] deals with Lysosomal acid glucosylceramidase (Homo sapiens) (UniProt P04062). The experiment in a line: Glucocerebrosidase-p2 (AID 348; in the data active means potency below about 10 µM; further: potency means the concentration at half of the fitted maximal effect). The conditions noted are these: purified GBA, blue fluorogenic substrate, 40 min. The method, boiled down:
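Compounds titrated from 0.6 nM upwards against 0.2 nM enzyme in pH 5.9 citric acid/KH2PO4, taurocholate, tween-20; blue fluorogenic substrate 80 uM, 40 min room temperature, stopped and read Ex 365/Em 440 for AC50.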

Test [2] can be described thus: AP1 Signaling Pathway (AID 357). Further: on the % scale 0 is the no-effect control and ±100 the full control effect. Particulars: ME-180 AP-1-bla reporter, EGF-induced, beta-lactamase ratio, 5 h; at 7.69 µM (top of the series) unless noted. The method, boiled down: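 ME-180 cells with beta-lactamase reporter under AP-1 response element, stimulated with EC50 EGF; compounds tested in titration series, 5 h at 37 °C. CCF4 substrate added 2.5 h at room temperature; 460/530 nm emission ratio gave %activity and AC50.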

The target in test [3] is Cytochrome P450 1A2 (Homo sapiens) (UniProt P05177). Kind of test: p450-cyp1a2 (AID 410; calls by dose curve; further: potency means the concentration at half of the fitted maximal effect;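 on activity change, negative = inhibition: -100% = full effect of reference inhibitor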). The conditions noted are these: recombinant CYP1A2, luciferin-ME demethylation, luminescence; series mostly up to 11.4 µM. The method, boiled down:
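Inhibition was calculated relative to 57 uM furafylline (full inhibition). The reaction used human CYP1A2 at 20nM with Luciferin-ME at its Km, 100uM, driven by an NADPH-regenerating system for 60 min at room temperature.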

Test [4] can be described thus: NFAT Signaling Pathway (AID 444).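 Further: carbachol stimulus at about its EC50 of 1 µM final; on the % scale 0 is the no-effect control and ±100 the full control effect.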 The conditions noted are these: Jurkat NFAT-bla M1, carbachol, beta-lactamase ratio, 5 h; at 7.69 µM (top of the series) unless noted. The method, boiled down:
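Jurkat cells with NFAT-driven β-lactamase reporter and co-expressed M1 receptor, stimulated with carbachol (final 1 uM, ~EC50), compound titration, 5 h at 37 °C. CCF4 loaded 1 h at RT; 460/530 nm ratio gave %activity and AC50.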

The target of test [5] is Glucocorticoid receptor (Homo sapiens) (UniProt P04150). Kind of test: GR-GFP Redistribution (AID 450;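 active means compounds whose dose series gives a full or clear partial fitted curve of increased nuclear translocation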; further: potency means the concentration at half of the fitted maximal effect). Particulars: U2OS GR-GFP nuclear translocation, laser cytometry, 2 h.
Chain of Glucocorticoid receptor (Homo sapiens) (P04150 whole entry, looked up, the tested form may be a part): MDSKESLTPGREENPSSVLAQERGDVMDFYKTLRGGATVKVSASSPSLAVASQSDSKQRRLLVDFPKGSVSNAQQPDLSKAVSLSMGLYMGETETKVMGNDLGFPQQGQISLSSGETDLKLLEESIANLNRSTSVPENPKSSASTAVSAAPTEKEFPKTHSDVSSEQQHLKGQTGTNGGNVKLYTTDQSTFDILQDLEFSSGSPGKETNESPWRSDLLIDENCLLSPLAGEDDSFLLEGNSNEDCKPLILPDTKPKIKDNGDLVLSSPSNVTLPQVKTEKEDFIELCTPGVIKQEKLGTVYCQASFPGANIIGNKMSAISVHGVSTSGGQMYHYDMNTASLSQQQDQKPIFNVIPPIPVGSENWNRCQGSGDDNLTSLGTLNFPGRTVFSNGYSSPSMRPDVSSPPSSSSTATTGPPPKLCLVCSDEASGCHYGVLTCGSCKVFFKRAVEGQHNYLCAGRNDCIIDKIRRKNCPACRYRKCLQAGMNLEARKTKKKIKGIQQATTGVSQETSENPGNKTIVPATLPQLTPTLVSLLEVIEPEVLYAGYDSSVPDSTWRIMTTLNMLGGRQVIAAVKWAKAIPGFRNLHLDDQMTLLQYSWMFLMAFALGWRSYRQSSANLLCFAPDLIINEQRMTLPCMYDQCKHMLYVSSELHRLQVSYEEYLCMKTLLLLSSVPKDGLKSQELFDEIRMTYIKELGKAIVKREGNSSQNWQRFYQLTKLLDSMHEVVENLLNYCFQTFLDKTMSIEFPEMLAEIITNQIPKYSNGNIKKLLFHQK
For test [6] the target is unchanged. Kind of test: GR-EFC Redistribution (AID 451; calls by dose curve; further: potency means the concentration at half of the fitted maximal effect). Particulars: CHO-K1 GR-EFC translocation, beta-gal luminescence, 2 h. Put shortly: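 CHO-K1 cells expressing nuclear EA and GR-ED fragments of b-gal; compounds titrated up to 46 uM final, 2 h at 37 C. GR nuclear translocation read as complemented b-gal luminescence after 1 h RT detection.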
Test [7] deals with Mitogen-activated protein kinase 10 (Mus musculus) (UniProt Q61831). The experiment in a line: JNK3 AlphaScreen Assay (AID 530).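 Further: kinase came from lysate of stimulated human HepG2 cells; signal reports phosphorylation of biotinylated GST-cJun 1-79 at Ser73 with 10 µM ATP; on the % scale 0 is the no-effect control and ±100 the full control effect.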 Particulars: JNK3 lysate, c-Jun phosphorylation; series mostly up to 11.4 µM. Put shortly:
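qHTS format: compounds tested as titrations against IL-1beta/TNF-alpha-activated HepG2 lysate JNK3 with biotin-GST-cJun substrate and 10 uM ATP at room temperature. Loss of anti-phospho-cJun AlphaScreen signal indicates inhibition.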

Test [8] concerns the target 3',5'-cyclic-AMP phosphodiesterase 4B (Homo sapiens) (UniProt Q07343). Kind of test: qHTS Assay for Inhibitors of PDE-IV (AID 607; active means well fitted activation curve with a large enough effect in the main read-out, with a control signal flat, not every such curve was filed as active; further: % of control where 0% means no effect). The conditions noted are these: HEK293 ACTOne CNG channel cells, membrane potential fluorescence; series mostly up to 22.9 µM. The method, boiled down: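 The readout is membrane depolarisation from a cAMP-sensing CNG channel, detected with a potential dye at ex 535/em 590. Cells were HEK293-derived (endogenous PDE-IV) at 1000 cells/well, titrated up to 22.9 uM final.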

A short description of test [9]: Stat Signaling Pathway (AID 446).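 Further: ME-180 cervical cancer cells given 40 pM IL-6 alongside compound; SIE-controlled beta-lactamase reporter measured as 460/530 nm FRET emission ratio; on the % scale 0 is the no-effect control and ±100 the full control effect.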 Particulars: ME-180 SIE beta-lactamase reporter, IL-6 stimulated, 5 h; at 7.69 µM (top of the series) unless noted. The method, boiled down: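 Screening format detects activators and inhibitors alike: ME-180 SIE-bla cells stimulated at 40 pM IL-6 for 5 hrs with compound, then dual-emission beta-lactamase read at 405 nm excitation.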

Test [10] addresses Cytochrome P450 2C9 (Homo sapiens) (UniProt P11712). The experiment in a line: qHTS Assay for Inhibitors and Substrates of Cytochrome P450 2C9 (AID 883; active means well fitted curve in the direction sought with a large enough effect; an effect the other way counts as inactive or inconclusive; further: on the % scale 0 is the no-effect control and ±100 the full control effect; nearly all actives have a fitted effect of over 60% in size). Particulars: recombinant CYP2C9, luciferin-H luminescence, 60 min; series mostly up to 11.4 µM. Put shortly:
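Human CYP2C9 (10nM) with Luciferin-H at 100uM (its KM) in 25mM KPO4; compound preincubated 10 min at 37C, then NADPH regeneration for 60 min at 37C. Luciferin read by luminescence after detection reagent; normalized to 57uM sulphaphenazole as full inhibition.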

Test [11] deals with Cytochrome P450 2D6 (Homo sapiens) (UniProt P10635). The experiment in a line: qHTS Assay for Inhibitors and Substrates of Cytochrome P450 2D6 (AID 891; active means well fitted curve in the direction sought with a large enough effect; an effect the other way counts as inactive or inconclusive; further: nearly all actives have a fitted effect of over 60% in size; further: potency means the concentration at half of the fitted maximal effect). Particulars: recombinant CYP2D6, luciferin-ME EGE luminescence; series mostly up to 11.4 µM. The method, boiled down:
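Human CYP2D6 (5 nM) with 30 uM Luciferin-ME EGE (at Km) in 100 mM KPO4, compound preincubated 10 min, then NADPH regeneration system for 60 min at room temperature. Luciferin read by luminescence; normalized to 1.43 uM quinidine.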

Test [12] has as its target Cytochrome P450 2C19 (Homo sapiens) (UniProt P33261). Kind of test: qHTS Assay for Inhibitors and Substrates of Cytochrome P450 2C19 (AID 899; active means well fitted curve in the direction sought with a large enough effect; an effect the other way counts as inactive or inconclusive; further: on the % scale 0 is the no-effect control and ±100 the full control effect; nearly all actives have a fitted effect of over 60% in size). The conditions noted are these: recombinant CYP2C19, luciferin-H EGE luminescence; series mostly up to 11.4 µM. The method, boiled down:
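5 nM human CYP2C19 with 10uM Luciferin-H EGE (at KM) in 50mM KPO4, compound preincubated 10 min at 37C, then NADPH regeneration for 60 min at 37C. Luciferin read by luminescence after detection reagent; normalized to 57uM ketoconazole as full inhibition.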

For test [13], the target named is Luciferin 4-monooxygenase (Photinus pyralis) (UniProt P08659). Kind of test: Biochemical firefly luciferase enzyme assay for NPC (AID 624030; active means well fitted curve in the direction sought with a large enough effect; an effect the other way counts as inactive or inconclusive;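 further: purified P. pyralis luciferase at 10 nM with luciferin and ATP substrate; 0% = DMSO and -100% = full luciferase inhibition by PTC124 control; nearly all actives have a fitted effect of over 70% in size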). The conditions noted are these: purified P. pyralis luciferase, luminescence, 5 min; series mostly up to 58.6 µM. The method, boiled down: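 Purified P. pyralis luciferase at 10 nM in 50 mM Tris Acetate (final), luminescence read within 5 minutes of enzyme addition to compounds. Activity normalised to PTC124 versus DMSO; concentration-response curves classed by r2, magnitude and activity.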

Test [14] can be described thus: S16 Schwann cell PMP22 intronic element beta-lactamase assay (AID 624044; calls by dose curve;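 further: 0% = DMSO and -100% = potassium clavulanate positive control; nearly all actives have a fitted effect of over 15% in size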). Particulars: S16 rat Schwann cells, PMP22 element beta-lactamase FRET, 24 h; series mostly up to 38.3 µM. Put shortly:
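Rat S16 Schwann cells with beta-Lac driven by a PMP22 intronic element, compound-treated 24 h at 37 °C. LiveBLAzer FRET B/G read: 460 nm normalized to potassium clavulanate vs DMSO; 535 nm FRET as viability; concentration-effect curves classified.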

Test [15] can be described thus: qHTS profiling for inhibitors of Plasmodium falciparum proliferation (AID 504749; active means well fitted curve in the direction sought with a large enough effect; an effect the other way counts as inactive or inconclusive;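 further: 0% = DMSO vehicle and full inhibition = artemisinin control; nearly all actives have a fitted effect of over 60% in size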). The conditions noted are these: P. falciparum in erythrocytes, SYBR Green DNA, 72 h, at 28.7 µM (top of the series). The method, boiled down:
(§1)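 Readout was DNA-dye fluorescence from lysed cultures, ex 485/em 535 nm. Parasitized red cells had grown 72 h with compound; data scaled between 0.29 uM artemisinin and DMSO wells and corrected using vehicle-only plates.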

Test [16] concerns 3D7. The description is as above. Particulars: P. falciparum in erythrocytes, SYBR Green DNA, 72 h; series mostly up to 28.7 µM. The method, boiled down:
as §1

Test [17] concerns AS120. The test is described as above. Particulars: P. falciparum in erythrocytes, SYBR Green DNA, 72 h; series mostly up to 28.7 µM. Put shortly: as §1
Test [18] is described as follows: qHTS Assay for Identification of Small Molecule Agonists for Hypoxia Response Element Signaling Pathway (AID 914; active means well fitted activation curve with a large enough effect in the signal ratio, with a control signal flat, not every such curve was filed as active; the % refers to the signal ratio; further: % of control where 0% means no effect). The conditions noted are these: ME-180 (cervical carcinoma) HRE-bla reporter, beta-lactamase ratio, CoCl2, 17 h; activation: hits give high values. Put shortly:
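HRE-bla ME-180 assay for agonist-like enhancement of an EC50 CoCl2 stimulus: 17 h at 37 degrees Celsius, CCF4 for 2.5 h, ratiometric 460/530 nm signal converted to %Activity and fitted to AC50.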

Test [19] concerns the target Cytochrome P450 3A4 (Homo sapiens) (UniProt P08684). The experiment in a line: qHTS Assay for Inhibitors and Substrates of Cytochrome P450 3A4 (AID 884; active means well fitted curve in the direction sought with a large enough effect; an effect the other way counts as inactive or inconclusive; further: potency means the concentration at half of the fitted maximal effect; nearly all actives have a fitted effect of over 50% in size). The conditions noted are these: recombinant CYP3A4, Luciferin-PPXE luminescence; series mostly up to 57.1 µM. Put shortly: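 20 nM human CYP3A4 with 25 uM Luciferin-PPXE (at KM) in 200 mM KPO4, preincubated 10 min with compound; NADPH regeneration started a 60 min RT reaction. Luciferin detected by luminescence, normalized to 57 uM ketoconazole as full inhibition.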

The target is the same in test [20]. The experiment in a line: qHTS Assay for Activators of Cytochrome P450 3A4 (AID 885; active means well fitted curve in the direction sought with a large enough effect; an effect the other way counts as inactive or inconclusive; further: nearly all actives have a fitted effect of over 65% in size). Particulars: recombinant CYP3A4, Luciferin-PPXE luminescence, 60 min; series mostly up to 11.4 µM. Put shortly: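 Steps: enzyme/substrate mix dispensed; compound added, 10 min RT; NADPH regeneration solution added, 60 min RT; luciferin detection buffer stops reaction; 20 min later luminescence measured.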

A number with no mark means an inactive call. Records with an inconclusive call do not appear. Calls of active or inactive are those of the source. Unless noted, the call rests on the fitted dose curve; in most records, active means well fitted curve in either direction with a large enough effect (not every such curve was filed as active); inconclusive means small, poorly fitted or top-dose-only effect, or another doubt; inactive means flat fitted curve, though single readings scatter.

Chain of 3',5'-cyclic-AMP phosphodiesterase 4B (Homo sapiens) (Q07343 whole entry, looked up): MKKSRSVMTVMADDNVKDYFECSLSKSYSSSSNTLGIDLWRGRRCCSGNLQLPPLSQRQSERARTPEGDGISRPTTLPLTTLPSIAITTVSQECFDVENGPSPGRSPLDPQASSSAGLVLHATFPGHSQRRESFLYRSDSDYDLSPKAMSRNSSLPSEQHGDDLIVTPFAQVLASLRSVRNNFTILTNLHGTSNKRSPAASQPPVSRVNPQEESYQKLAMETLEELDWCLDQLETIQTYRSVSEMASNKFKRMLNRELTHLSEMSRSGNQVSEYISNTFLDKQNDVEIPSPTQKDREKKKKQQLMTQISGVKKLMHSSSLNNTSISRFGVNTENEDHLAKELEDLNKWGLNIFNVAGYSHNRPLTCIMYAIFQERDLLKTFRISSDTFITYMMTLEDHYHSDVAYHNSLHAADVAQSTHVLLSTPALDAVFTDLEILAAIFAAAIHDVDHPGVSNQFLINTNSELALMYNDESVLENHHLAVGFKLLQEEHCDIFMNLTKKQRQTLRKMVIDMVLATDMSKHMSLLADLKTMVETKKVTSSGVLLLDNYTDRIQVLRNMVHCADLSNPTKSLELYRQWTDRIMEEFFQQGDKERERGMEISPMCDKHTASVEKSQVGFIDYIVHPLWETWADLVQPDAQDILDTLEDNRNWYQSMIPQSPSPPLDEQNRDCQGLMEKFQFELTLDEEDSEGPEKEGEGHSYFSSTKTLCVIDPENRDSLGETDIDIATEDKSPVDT
Chain of Cytochrome P450 1A2 (Homo sapiens) (P05177 whole entry, looked up): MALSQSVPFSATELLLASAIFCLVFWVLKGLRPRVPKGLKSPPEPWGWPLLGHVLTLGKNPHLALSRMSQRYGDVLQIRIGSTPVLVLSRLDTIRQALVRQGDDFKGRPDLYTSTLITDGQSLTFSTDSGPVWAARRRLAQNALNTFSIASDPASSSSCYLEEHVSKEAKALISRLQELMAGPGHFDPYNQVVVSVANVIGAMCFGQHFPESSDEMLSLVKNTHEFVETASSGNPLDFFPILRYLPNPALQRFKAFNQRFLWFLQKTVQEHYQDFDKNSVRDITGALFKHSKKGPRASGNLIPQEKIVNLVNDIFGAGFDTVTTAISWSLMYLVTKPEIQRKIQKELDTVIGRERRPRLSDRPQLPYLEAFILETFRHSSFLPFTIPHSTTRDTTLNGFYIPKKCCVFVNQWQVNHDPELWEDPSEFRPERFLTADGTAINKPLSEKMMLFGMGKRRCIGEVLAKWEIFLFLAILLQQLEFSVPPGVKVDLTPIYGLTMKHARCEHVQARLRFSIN
Chain of Lysosomal acid glucosylceramidase (Homo sapiens) (P04062 whole entry, looked up): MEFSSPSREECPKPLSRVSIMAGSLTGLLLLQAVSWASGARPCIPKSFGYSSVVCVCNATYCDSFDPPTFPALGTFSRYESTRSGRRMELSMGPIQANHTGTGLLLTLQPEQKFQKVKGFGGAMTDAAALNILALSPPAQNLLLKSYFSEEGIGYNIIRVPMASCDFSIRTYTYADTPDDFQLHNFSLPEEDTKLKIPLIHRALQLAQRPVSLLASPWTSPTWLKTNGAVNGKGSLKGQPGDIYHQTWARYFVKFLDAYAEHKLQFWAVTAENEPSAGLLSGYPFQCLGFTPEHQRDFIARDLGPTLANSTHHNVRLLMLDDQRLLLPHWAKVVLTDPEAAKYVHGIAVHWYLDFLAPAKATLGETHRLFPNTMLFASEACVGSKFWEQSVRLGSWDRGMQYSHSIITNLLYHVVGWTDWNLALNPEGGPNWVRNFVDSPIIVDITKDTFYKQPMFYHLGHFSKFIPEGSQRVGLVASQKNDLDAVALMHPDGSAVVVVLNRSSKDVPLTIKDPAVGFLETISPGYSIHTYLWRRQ
Chain of Cytochrome P450 3A4 (Homo sapiens) (P08684 whole entry, looked up): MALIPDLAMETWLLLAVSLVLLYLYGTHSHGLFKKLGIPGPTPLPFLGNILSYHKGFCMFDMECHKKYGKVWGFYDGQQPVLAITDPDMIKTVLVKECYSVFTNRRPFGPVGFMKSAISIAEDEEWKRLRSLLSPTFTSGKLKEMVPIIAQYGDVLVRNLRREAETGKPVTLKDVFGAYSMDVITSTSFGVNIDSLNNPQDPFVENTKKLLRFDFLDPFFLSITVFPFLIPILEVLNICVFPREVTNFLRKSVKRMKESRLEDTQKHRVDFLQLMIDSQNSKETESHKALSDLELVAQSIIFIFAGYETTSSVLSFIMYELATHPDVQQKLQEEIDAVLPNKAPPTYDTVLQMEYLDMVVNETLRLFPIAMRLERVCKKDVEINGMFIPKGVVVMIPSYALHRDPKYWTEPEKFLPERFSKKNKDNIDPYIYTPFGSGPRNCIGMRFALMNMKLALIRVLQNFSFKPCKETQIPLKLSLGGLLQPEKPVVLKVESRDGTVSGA
Chain of Cytochrome P450 2C9 (Homo sapiens) (P11712 whole entry, looked up): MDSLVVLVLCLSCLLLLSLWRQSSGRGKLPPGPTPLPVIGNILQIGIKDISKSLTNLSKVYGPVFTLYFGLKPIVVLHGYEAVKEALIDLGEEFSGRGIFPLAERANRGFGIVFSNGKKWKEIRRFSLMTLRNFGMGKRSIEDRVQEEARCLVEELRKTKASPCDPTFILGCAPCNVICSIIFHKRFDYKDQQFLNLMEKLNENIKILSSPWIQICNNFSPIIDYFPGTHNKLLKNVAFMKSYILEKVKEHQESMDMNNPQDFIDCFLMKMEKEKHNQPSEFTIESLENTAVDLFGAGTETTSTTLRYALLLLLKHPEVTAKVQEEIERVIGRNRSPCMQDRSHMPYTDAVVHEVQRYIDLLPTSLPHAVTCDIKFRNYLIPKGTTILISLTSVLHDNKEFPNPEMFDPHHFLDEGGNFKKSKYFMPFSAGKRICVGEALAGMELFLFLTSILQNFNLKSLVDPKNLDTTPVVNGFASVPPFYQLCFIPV
Chain of Cytochrome P450 2D6 (Homo sapiens) (P10635 whole entry, looked up): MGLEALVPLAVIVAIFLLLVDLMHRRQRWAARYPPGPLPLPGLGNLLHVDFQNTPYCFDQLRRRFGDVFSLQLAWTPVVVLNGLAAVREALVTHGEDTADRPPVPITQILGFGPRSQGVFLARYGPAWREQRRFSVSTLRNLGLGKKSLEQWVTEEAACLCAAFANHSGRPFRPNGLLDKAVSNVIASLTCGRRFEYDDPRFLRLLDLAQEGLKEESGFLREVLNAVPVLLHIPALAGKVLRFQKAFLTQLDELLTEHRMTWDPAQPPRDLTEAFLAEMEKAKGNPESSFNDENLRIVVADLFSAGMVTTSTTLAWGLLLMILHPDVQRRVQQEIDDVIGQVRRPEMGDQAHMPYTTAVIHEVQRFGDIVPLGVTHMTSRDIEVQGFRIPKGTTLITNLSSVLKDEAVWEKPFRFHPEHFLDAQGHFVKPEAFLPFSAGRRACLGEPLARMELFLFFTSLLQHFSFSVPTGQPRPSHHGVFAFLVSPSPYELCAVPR
Chain of Cytochrome P450 2C19 (Homo sapiens) (P33261 whole entry, looked up): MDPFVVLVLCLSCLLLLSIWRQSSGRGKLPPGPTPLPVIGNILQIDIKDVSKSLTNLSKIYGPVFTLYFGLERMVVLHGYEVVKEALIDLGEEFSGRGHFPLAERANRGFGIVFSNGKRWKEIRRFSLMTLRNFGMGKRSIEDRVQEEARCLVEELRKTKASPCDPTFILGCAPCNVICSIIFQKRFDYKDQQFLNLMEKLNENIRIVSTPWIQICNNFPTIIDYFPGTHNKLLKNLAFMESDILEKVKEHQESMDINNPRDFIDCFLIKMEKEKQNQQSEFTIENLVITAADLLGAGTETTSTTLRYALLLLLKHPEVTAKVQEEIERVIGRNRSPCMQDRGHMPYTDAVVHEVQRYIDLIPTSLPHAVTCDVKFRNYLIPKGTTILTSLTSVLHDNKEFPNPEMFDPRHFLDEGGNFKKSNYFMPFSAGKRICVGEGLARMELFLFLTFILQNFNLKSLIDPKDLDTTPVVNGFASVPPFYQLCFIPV

Take `c1c[nH]c(CN2CCOCC2)n1`: the Potency was more than 11.4 µM in [1], more than 46 µM in test [5] and more than 9.22 µM in test [6]. In addition, the activity change, negative = inhibition was 6.52% in test [2] and 6.99% in test [4]. In addition, the Potency entry in test [3], in test [7] and in test [8] was “inactive” throughout.
As to `CC(C)CSC[C@@H]1O[C@H](n2cnc3c(N)nccc32)[C@H](O)[C@@H]1O`, the figures for the Potency in [1], in test [5] and in [6] were more than 11.4 µM, more than 46 µM and more than 9.22 µM, respectively. Further, the activity change, negative = inhibition in test [2] is 4.75%; in [4] it was 12.1%. Further, the Potency result in test [3], in test [7] and in test [8] was “inactive” each time.
Regarding `COc1cccc2c1C(=O)c1c(O)c3c(c(O)c1C2=O)C[C@](O)(C(=O)CO)C[C@@H]3O[C@H]1C[C@H](N)[C@@H](O)[C@H](C)O1`, the Potency in [1] was more than 11.4 µM; in test [5], more than 46 µM; in test [6], more than 9.22 µM. In addition, in test [2], the activity change, negative = inhibition is 13.6%. Besides, the Potency entry in [3], in [7], in [8], in [10], in test [11] and in [12] was “inactive” each time. The Potency entry in [16] and in test [17] was “inactive” in each case. The figures for the activity, negative = inhibition in test [9], in test [15] (parasite line A) and in test [15] (parasite line B) were 15.8%, 6.65% and 5.26%, respectively. The result in [13] and in test [14] was inactive.
As to `C/C(C[n+]1ccccc1)=N\N=C(N)N`, the Potency in test [1] is more than 11.4 µM; in [5], more than 46 µM; in [6] it was more than 9.22 µM. Further, the activity change, negative = inhibition was 1.19% in [2] and -14.3% in test [4]. Further, the Potency entry in test [3], in test [7], in test [8] and in test [10] was “inactive” throughout. For the same compound, the activation in [18] is 3.43%.
As to `CN(C)CCCN1c2ccccc2Sc2cnccc21`, the Potency in test [1] was more than 11.4 µM; in test [3], 501 nM (active); in test [5], more than 46 µM; in test [6], more than 9.22 µM; in test [19] it was 1.58 µM (active); in [11] it was 1.58 µM (active). Moreover, the activity change, negative = inhibition in test [2] is 6.06%; in test [4] it was -14.8%. The Potency result in [7], in test [8] and in [20] was “inactive” each time.
With `c1ccc2c(c1)-c1ccccc1C2N1CC2CCC(CC2)C1`, the Potency in [1] is more than 11.4 µM; in test [3], 501 nM (active); in test [5] it was more than 46 µM; in [6], more than 9.22 µM. The activity change, negative = inhibition in [2] was 22.5%. Also, in test [9], the activity, negative = inhibition was 17.6%.
